Bioassay records from PubChem.
Insulin prom inh: TRM-6 insulin promoter activity inhibition | TRM-6 cells (human fetal islet line), insulin promoter-eGFP reporter, imaging; reporter expression induced with tamoxifen | inhibition, % at 2 µM | hit rate 0.9% among 130,000 | AID 1273;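 active means inhibition above the mean plus 3 SD, with well images judged a real hit on visual review, cut at about 60% in these data, passing the limit was not always enough; inconclusive means inhibition over the cutoff but images rejected on review; inactive means inhibition not above the cutoff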
ROMK mod: modulates human ROMK potassium channel activity; P48048; Tet-inducible ROMK, thallium flux fluorescence; actives lie on both sides; B-score at 10 µM; hit rate 2% among 130,000; AID 1918;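 active means signal ratio slope over the read window, or its plate-corrected B-score, at least 3 SD from the plate mean, either direction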;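 further: B-score of the F/F0 ratio slope over 7 to 12 s after thallium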
Target sequence (P48048 whole entry, looked up): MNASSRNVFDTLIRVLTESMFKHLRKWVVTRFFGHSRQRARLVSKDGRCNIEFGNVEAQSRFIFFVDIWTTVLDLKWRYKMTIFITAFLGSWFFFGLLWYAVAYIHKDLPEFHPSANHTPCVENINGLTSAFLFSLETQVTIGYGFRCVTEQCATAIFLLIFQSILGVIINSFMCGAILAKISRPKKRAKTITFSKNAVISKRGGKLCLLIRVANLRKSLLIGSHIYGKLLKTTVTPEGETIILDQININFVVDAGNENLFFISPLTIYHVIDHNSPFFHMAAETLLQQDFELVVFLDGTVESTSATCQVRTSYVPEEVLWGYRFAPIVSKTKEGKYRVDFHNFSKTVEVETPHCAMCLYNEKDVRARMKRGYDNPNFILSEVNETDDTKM
WT yeast gro inh: growth inhibition of WT yeast, mitochondrial fusion screen; mitochondrial fusion phenotypic screen, WT strain; inhibition, % at 10 µM; hit rate 2.1% among 190,000; AID 1362; in the data active means inhibition above about 58%; tested in S. cerevisiae
Cl transport mod: KCC2 (human) Cl- transport modulation; Q9H2X9; KCC2 cells, thallium flux FluoZin-2 fluorescence; B-score of Tl+ flux slope (higher = more flux/activation; lower = inhibition) at 10 µM; hit rate 2.2% among 190,000;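 active means thallium flux slope and its plate-corrected score both differing from the plate sample mean at a set confidence after two filtering rounds, in either direction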;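 further: slope of fluorescence scaled to starting intensity during 10 to 20 s after thallium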
Ins promoter up: MIN6 insulin promoter up-regulation; z-score at 5 µM; MIN6 insulin promoter-GFP reporter, high-content imaging; active compounds read high; hit rate 0.3% among 190,000;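 active means z-score above 3 at 5 µM with at least 500 cells counted in the well; inconclusive means wells under 500 cells, flagged as cytotoxic or low count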
L major viab: Leishmania major promastigote growth inhibition; Leishmania major promastigotes, resazurin fluorescence viability; inhibition, % at 10 µM; hit rate 9% among 200,000; in the data active means inhibition above about 50%;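 further: promastigotes grown with compound for 44 hours at 28 °C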
KCC2 sec1: confirmation of human KCC2 transport modulators. hit rate 15% among 3,700. AID 1713. shares compounds with Cl transport mod. normalised thallium flux (F/F0 slope) at 10 µM. HEK293-KCC2, thallium flux, FluoZin2 fluorescence; active compounds read high;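 active means thallium flux slope above the same plate's solvent-only control mean plus 3 SD; inconclusive means the two replicate wells disagree; inactive means no significant difference from solvent-only control wells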
KCC2 bumet counter: thallium flux despite bumetanide block in KCC2 cells, secondary assay 3; shares compounds with Cl transport mod; HEK293-KCC2 + bumetanide/ouabain, thallium flux FluoZin2; active compounds read high; normalized thallium flux at 10 µM; hit rate 49% among 3,700; AID 1714;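 active means thallium entry rate above the same plate's blocked-transporter control wells by more than 3 SD; inconclusive means the two repeat wells disagree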;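 further: raw slope of fluorescence over initial fluorescence between 10 and 20 s after thallium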
KCC2 sec2: KCC2 (human) modulation, second secondary assay | shares compounds with Cl transport mod | HEK293-KCC2, thallium flux FluoZin2 fluorescence; actives lie on both sides; F/F0 rise rate, 10–20 s post-thallium | normalized thallium flux at 10 µM | hit rate 23% among 3,700;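 active means thallium flux slope more than 3 SD above or below the plate's solvent-only control mean, mostly below; inconclusive means the two repeat wells disagreed; inactive means no significant shift from solvent-only controls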;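 further: raw slope with 0.1% DMSO as baseline and bumetanide as block control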
HEK counter1: acts in parental HEK cells, KCC2 counter-screen. AID 1716. HEK293 parental cells, thallium flux FluoZin2, ouabain; baseline-ratio fluorescence slope, 10–20 s after thallium. hit rate 46% among 3,700. shares compounds with Cl transport mod. thallium flux rate (normalised fluorescence) at 10 µM;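 active means thallium flux rate significantly above the same plate's solvent-only control wells, beyond their mean plus 3 SD; inconclusive means the two replicate wells gave conflicting results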
KCC2 ouabain: modulates human KCC2 on retest with ouabain; shares compounds with Cl transport mod; HEK293-KCC2, thallium flux FluoZin2 fluorescence; bidirectional: low = inhibitor, high = activator; AID 1717; raw Tl+ flux slope (below DMSO = inhibition, above = activation) at 10 µM; hit rate 48% among 3,700;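 active means thallium flux slope beyond 3 SD from same-plate DMSO control mean in most replicates, usually higher, sometimes lower; inconclusive means repeat tests gave conflicting results; inactive means no significant difference from controls in most replicates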;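 further: slope of initial-normalized fluorescence between seconds 10 and 20 after thallium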
HEK counter2: acts in parental HEK cells, second KCC2 counter-screen; shares compounds with Cl transport mod; HEK293 parental, thallium flux FluoZin-2 fluorescence slope; thallium flux slope at 10 µM; hit rate 33% among 3,700; AID 1718;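 active means thallium flux slope above the same plate's solvent-control mean plus 3 SD in both duplicate wells; inconclusive means duplicate wells that disagreed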;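 further: run without ouabain in cells lacking the KCC2 cotransporter; slope of fluorescence scaled to its starting value between 10 and 20 s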
Active calls of the source: *. A selection: hits, their analogues and other compounds. The true share with any hit is near 12%.

Results for COc1ccc(N(CC(=O)N2CCC(Cc3ccccc3)CC2)S(C)(=O)=O)cc1 ?
ROMK mod: -1.75; WT yeast gro inh: 29.8; Cl transport mod: -4.95*; Ins promoter up: -0.76; L major viab: -3.9; KCC2 sec1: 0.006; KCC2 bumet counter: 0.00384; KCC2 sec2: inconclusive; HEK counter1: 0.00612*; KCC2 ouabain: 0.0153*; HEK counter2: 0.0101

Results for CC(=O)Oc1ccc(C(c2ccc(OC(C)=O)cc2)c2ccccn2)cc1 ?
Insulin prom inh: -9.1; WT yeast gro inh: -1.0; Cl transport mod: 30.6*; L major viab: -5.5; KCC2 sec1: inconclusive; KCC2 bumet counter: 0.0471*; KCC2 sec2: 0.0559*; HEK counter1: 0.0284*; KCC2 ouabain: 0.0471*; HEK counter2: 0.0267*

Results for Cc1n[nH]c(C)c1S(=O)(=O)N1CCCC(C(=O)NCc2ccccc2Cl)C1 (centres undefined) ?
Insulin prom inh: -14.3; ROMK mod: 0.638; WT yeast gro inh: -10.6; Cl transport mod: -0.156; Ins promoter up: 0.39; L major viab: -2.7

What do the screens show for `NC(=O)c1sc2nc(-c3cccnc3)ccc2c1N`?
ROMK mod: -0.933; Cl transport mod: -0.252; Ins promoter up: 0.04

What do the screens show for `O=c1c2cc(Br)ccc2nc(-c2ccc([N+](=O)[O-])cc2)n1O`?
Insulin prom inh: -13.3; ROMK mod: 1.11; WT yeast gro inh: 25.9; Cl transport mod: 72.3*; Ins promoter up: -0.79; L major viab: -12.2; KCC2 sec1: 0.0502*; KCC2 bumet counter: 0.11*; KCC2 sec2: 0.0576*; HEK counter1: 0.0534*; KCC2 ouabain: 0.0691*; HEK counter2: 0.027*

How did CC(C)(C)C(=O)/C=c1\[nH]c(=O)/c(=C\c2ccc(C#N)cc2)s1 do in these assays?
WT yeast gro inh: 4.3; Cl transport mod: 30.2*; Ins promoter up: -1.87; L major viab: 60.2*; KCC2 sec1: 0.0186*; KCC2 bumet counter: 0.05*; KCC2 sec2: 0.0372; HEK counter1: inconclusive; KCC2 ouabain: 0.0477*; HEK counter2: inconclusive

How did CC1CCN(C(=O)CSc2ccc(-c3ccc(F)cc3)nn2)CC1 do in these assays?
ROMK mod: 0.158; WT yeast gro inh: -9.2; Cl transport mod: -5.29*; Ins promoter up: 0.44; L major viab: 19.8; KCC2 sec1: 0.00581; KCC2 bumet counter: inconclusive; KCC2 sec2: 0.0209*; HEK counter1: 0.00753; KCC2 ouabain: 0.015*; HEK counter2: 0.00985

Results for CC(C)NC(=S)N/N=C/c1cccs1 ?
Insulin prom inh: 0.0; ROMK mod: -0.0973; WT yeast gro inh: -0.3; Cl transport mod: 0.808; Ins promoter up: -0.65; L major viab: 15.7
